Active and inactive are the calls of the source.
Legend:
[1] = binders of probe aFSTL3 on microarray, primary screen, stem cell growth factor project, biochemical, small-molecule microarray, fluorescence 635/667 (AID 1064); conditions: higher = more signal;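 note: measures binding of the biotinylated anti-FSTL3 antibody to printed compounds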
[2] = binders from COS7 lysate, DM2A8 probe, primary screen, torsin A project, cell lysate, small-molecule microarray, fluorescence 635/667 (AID 1065); conditions: higher = more signal, COS7 lysate expressing mutant human TOR1A
[3] = binders of probe aFGF2 on microarray, primary screen, stem cell growth factor project, biochemical, small-molecule microarray, fluorescence 635/667 (AID 1067); conditions: higher = more signal;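 note: measures binding of biotinylated aFGF2 protein to printed compounds on slides; z-score merges feature fluorescence and signal-to-noise across triplicate slides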
[4] = binders of probe aFGF10 on microarray, primary screen, stem cell growth factor project, biochemical, small-molecule microarray, fluorescence 635/667 (AID 1071); conditions: higher = more signal;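 note: score merges 667 nm spot intensity and signal to noise from triplicate slides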
[5] = target: Neurogenic locus notch homolog protein 2 (Homo sapiens) (UniProt Q04721); test: Notch2 binders on small-molecule microarrays, primary screen, biochemical, small-molecule microarray, 635 nm fluorescence, stem cell growth factors (AID 1073); conditions: Notch2 binding, higher = more signal
Neurogenic locus notch homolog protein 2 (Homo sapiens), sequence (Q04721 whole entry, looked up, canonical isoform): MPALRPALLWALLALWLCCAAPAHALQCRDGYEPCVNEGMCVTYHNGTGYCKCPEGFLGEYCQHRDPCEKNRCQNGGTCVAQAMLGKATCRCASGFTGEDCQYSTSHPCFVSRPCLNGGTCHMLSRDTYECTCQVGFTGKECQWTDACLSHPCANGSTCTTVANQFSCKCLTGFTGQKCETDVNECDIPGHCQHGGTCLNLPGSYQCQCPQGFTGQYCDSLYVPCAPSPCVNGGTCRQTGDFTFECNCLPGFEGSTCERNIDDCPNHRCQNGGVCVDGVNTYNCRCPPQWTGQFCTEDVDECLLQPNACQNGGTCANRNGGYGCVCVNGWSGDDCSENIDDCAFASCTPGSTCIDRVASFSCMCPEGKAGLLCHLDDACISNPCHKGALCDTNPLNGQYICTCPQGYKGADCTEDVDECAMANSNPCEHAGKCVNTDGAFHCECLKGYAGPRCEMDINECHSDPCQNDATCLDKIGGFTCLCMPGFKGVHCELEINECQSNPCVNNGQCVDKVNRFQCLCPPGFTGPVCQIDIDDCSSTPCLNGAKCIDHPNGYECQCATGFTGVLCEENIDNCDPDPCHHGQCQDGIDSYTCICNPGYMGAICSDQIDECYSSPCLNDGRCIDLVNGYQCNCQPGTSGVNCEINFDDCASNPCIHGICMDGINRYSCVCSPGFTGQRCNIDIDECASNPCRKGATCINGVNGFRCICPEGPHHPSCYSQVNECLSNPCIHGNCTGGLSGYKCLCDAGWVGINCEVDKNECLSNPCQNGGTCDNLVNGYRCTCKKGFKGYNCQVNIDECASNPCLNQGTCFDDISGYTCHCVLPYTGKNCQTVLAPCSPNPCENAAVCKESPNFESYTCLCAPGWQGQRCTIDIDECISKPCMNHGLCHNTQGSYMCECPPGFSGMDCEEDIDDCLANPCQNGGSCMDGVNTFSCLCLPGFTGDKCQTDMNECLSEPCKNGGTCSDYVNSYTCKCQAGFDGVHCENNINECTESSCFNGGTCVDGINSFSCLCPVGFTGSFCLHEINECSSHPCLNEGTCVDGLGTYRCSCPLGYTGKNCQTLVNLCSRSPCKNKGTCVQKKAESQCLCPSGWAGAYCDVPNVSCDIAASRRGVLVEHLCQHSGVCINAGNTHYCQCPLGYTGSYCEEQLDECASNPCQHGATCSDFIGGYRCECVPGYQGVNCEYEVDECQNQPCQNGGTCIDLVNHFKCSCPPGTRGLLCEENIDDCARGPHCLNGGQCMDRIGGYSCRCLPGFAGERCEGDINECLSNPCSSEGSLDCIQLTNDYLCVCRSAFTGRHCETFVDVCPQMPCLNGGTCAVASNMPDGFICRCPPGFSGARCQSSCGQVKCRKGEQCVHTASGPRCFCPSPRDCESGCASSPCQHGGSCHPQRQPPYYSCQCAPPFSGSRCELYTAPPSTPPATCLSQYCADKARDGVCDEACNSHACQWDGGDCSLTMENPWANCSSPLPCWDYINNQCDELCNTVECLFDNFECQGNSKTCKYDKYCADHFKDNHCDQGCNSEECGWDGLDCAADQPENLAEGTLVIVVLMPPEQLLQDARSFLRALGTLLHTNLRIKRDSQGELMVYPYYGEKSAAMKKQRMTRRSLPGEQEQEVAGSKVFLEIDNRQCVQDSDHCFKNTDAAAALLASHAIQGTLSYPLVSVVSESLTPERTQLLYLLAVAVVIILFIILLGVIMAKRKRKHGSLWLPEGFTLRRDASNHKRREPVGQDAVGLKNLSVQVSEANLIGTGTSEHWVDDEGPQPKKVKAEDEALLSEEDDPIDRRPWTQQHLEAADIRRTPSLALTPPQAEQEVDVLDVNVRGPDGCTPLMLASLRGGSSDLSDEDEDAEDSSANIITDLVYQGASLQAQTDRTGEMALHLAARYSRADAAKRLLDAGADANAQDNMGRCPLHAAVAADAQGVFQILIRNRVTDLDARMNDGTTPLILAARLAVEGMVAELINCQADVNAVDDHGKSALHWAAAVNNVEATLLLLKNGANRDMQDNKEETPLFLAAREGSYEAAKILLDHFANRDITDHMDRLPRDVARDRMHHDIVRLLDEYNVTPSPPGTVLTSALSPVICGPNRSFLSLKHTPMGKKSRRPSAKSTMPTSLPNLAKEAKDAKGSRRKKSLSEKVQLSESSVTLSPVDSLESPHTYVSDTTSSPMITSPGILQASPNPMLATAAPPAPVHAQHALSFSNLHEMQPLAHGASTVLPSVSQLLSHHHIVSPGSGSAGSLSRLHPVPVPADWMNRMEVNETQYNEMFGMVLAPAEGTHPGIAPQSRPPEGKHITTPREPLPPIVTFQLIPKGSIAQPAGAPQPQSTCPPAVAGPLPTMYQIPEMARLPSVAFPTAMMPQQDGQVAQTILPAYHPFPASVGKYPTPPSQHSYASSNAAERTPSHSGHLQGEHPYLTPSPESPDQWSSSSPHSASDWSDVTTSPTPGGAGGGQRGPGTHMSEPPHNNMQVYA

[6] = target: Pro-neuregulin-1, membrane-bound isoform (Homo sapiens) (UniProt Q02297); test: NRG1 binders on small-molecule microarrays, primary screen, psychiatric disease protein project, biochemical, small-molecule microarray, fluorescence 635/667 (AID 1075); conditions: NRG1 binding, 635 nm fluorescence, higher = more signal;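 note: score combines 667 nm spot fluorescence with signal to noise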
Pro-neuregulin-1, membrane-bound isoform (Homo sapiens), sequence (Q02297 whole entry, looked up, the tested form may be a part, canonical isoform): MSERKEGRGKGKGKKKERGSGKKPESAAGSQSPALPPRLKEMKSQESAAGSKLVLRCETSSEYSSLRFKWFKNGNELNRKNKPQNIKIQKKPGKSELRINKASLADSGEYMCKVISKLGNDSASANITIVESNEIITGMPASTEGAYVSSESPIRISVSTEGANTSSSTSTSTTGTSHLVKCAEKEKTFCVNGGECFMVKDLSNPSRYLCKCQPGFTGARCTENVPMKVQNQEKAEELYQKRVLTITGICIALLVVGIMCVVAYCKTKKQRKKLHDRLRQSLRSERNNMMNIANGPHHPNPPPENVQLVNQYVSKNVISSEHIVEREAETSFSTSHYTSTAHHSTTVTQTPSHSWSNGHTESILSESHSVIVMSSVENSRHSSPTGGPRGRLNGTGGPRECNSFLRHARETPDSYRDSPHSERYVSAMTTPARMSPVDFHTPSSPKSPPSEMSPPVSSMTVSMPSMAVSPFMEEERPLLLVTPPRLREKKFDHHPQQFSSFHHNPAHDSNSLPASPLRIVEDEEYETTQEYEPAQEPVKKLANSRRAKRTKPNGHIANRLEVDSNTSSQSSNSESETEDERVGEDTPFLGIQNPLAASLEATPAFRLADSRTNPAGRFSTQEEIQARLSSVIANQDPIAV

[7] = tested on: Neuregulin-1 EGF-like domain; test: binders of neuregulin-1 EGF-like domain, primary screen, biochemical, small-molecule microarray, 635 nm fluorescence (AID 1081); conditions: small-molecule microarray binding, higher = more signal;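 note: binding of the protein to compounds printed on small-molecule microarray slides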
[8] = FRG1 promoter luciferase signal modulators, primary screen, FRG1 inhibition for FSHD, cell-based, C2C12 myotubes, firefly/Renilla luciferase, luminescence (AID 1084); conditions: higher = more signal, called active from +8 up or from −8 down
[9] = binders of probe aFST on microarray, primary screen, stem cell growth factor project, biochemical, small-molecule microarray, fluorescence 635/667 (AID 1086); conditions: higher = more signal;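 note: score merges 667 nm fluorescence with signal-to-noise of each printed compound spot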
[10] = binders of probe aHhip on microarray, primary screen, stem cell growth factor project, biochemical, small-molecule microarray, fluorescence 635/667 (AID 1087); conditions: higher = more signal;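 note: score merges spot fluorescence at 667nm with spot signal to noise ratio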
[11] = tested on: PRMT1 (protein arginine N-methyltransferase 1); test: PRMT1 binders on small-molecule microarrays, primary screen, biochemical, small-molecule microarray, 635 nm fluorescence (AID 1088); conditions: small-molecule microarray binding, higher = more signal;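 note: binding of Prmt1 protein to compounds spotted on small-molecule microarray slides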
[12] = yeast growth modulation, basal conditions, primary screen, YJM789 clinical isolate, OD600, 24 h (AID 1089);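 note: growth of clinical yeast isolate S. cerevisiae YJM 789 seeded 1000 cells per well; test concentration not given here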; conditions: S. cerevisiae YJM789 growth, higher = more signal, called active from +8 up or from −8 down
[13] = fission yeast growth modulation, primary screen, strain 972, OD600, 24 h, no modulator (AID 1090);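 note: basal condition with compound alone and no growth modifier present; test concentration not given here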; conditions: S. pombe 972 growth, higher = more signal, called active from +8 up or from −8 down
[14] = S. cerevisiae growth modulation with rapamycin, primary screen, strain BY4716, OD600, 96 h (AID 1091); conditions: higher = more signal, called active from +8 up or from −8 down; note: test concentration not given here
[15] = target: Torsin-1A-interacting protein 2 (Homo sapiens) (UniProt Q8NFQ8); test: LULL1 binders on small-molecule microarray, primary screen, cell lysate, human LULL1 lysate, 635/667 nm fluorescence (AID 1092); conditions: hLULL1 lysate binding, 635 nm fluorescence, higher = more signal;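 note: probe is lysate of COS7 cells overexpressing human LULL1; score merges per-feature 667 nm fluorescence with signal-to-noise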
Torsin-1A-interacting protein 2 (Homo sapiens), sequence (Q8NFQ8 whole entry, looked up): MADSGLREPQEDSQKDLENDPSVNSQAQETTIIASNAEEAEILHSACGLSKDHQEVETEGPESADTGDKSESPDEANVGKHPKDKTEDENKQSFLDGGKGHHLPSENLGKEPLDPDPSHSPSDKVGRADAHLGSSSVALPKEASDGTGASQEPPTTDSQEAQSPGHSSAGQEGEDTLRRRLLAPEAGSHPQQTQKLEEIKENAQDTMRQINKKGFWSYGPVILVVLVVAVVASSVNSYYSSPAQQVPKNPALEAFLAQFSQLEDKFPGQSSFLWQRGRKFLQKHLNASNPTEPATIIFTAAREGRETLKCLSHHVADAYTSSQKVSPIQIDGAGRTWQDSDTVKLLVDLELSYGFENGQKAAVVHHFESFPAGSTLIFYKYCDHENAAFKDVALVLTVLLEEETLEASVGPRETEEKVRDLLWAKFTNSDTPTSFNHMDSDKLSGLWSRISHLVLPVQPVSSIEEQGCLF

[16] = E. coli growth modulation, two-sided OD650, primary screen, E. coli filamentation project, strain DRC41, 24 h (AID 1093); conditions: OD650, 24 h, higher = more signal, called active from +8 up or from −8 down;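 note: MC1000 strain lacking acrAB efflux and sulA so SOS filamentation is blocked; test concentration not given here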
[17] = small-molecule microarray binders of probe aLefty2, primary screen, biochemical, biotinylated probe, 635/667 nm fluorescence (AID 1094); conditions: higher = more signal;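 note: score merges spot fluorescence near 667 nm with spot signal-to-noise ratio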
[18] = tested on: Noggin (protein binding on small-molecule microarray); test: Noggin binders on small-molecule microarray, primary screen, biochemical, 635/667 nm fluorescence (AID 1095); conditions: 635 nm fluorescence, higher = more signal;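 note: score merges 667 nm feature fluorescence with signal to noise over triplicate slides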
[19] = target: Neurogenic locus notch homolog protein 3 (Homo sapiens) (UniProt Q9UM47); test: NOTCH3 binders on small-molecule microarray, primary screen, biochemical, 635/667 nm fluorescence (AID 1096); conditions: NOTCH3 binding, 635 nm fluorescence, higher = more signal
[20] = small-molecule microarray binders of probe aEGFR, primary screen, biochemical, biotinylated probe, 635/667 nm fluorescence (AID 1097); conditions: higher = more signal;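 note: probe is a biotinylated anti-EGFR antibody binding compounds printed on slides; score combines fluorescence near 667 nm and signal to noise of each spot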

CCOC(=O)[C@H](Cc1ccccc1)NC(=O)CCC1CC(OC(=O)NCc2ccc3c(c2)OCO3)CC2(CCCC(COC(=O)NCCOC)O2)O1 (stereo not given in full)
composite z-score [1]: -0.444 | composite z-score [2]: 1.85 | composite z-score [3]: -0.0533 | composite z-score [4]: 0.688 | composite z-score [5]: 0.994 | composite z-score [6]: 0.63 | composite z-score [7]: 0.773 | z-score [8]: 1.75 (inactive) | composite z-score [9]: 0.412 | composite z-score [10]: 0.524 | composite z-score [11]: 1.56 | z-score [12]: -0.439 (inactive) | z-score [13]: -0.25 (inactive) | z-score [14]: -0.364 (inactive) | composite z-score [15]: 2.34 | z-score [16]: -0.141 (inactive) | composite z-score [17]: -0.166 | composite z-score [18]: 0.884 | composite z-score [19]: 1.05 | composite z-score [20]: 0.0059

C#CCCCON=C1C[C@@H](O)[C@@H](O)[C@@H]2[C@@H]3C(=O)N(C4CCCCC4)C(=O)[C@@H]3CC[C@@H]12
composite z-score [1]: 0.835 | composite z-score [2]: 0.0616 | composite z-score [3]: -0.115 | composite z-score [4]: -0.0372 | composite z-score [5]: 0.766 | composite z-score [6]: 0.846 | composite z-score [7]: 0.565 | z-score [8]: 0.287 (inactive) | composite z-score [9]: -0.0386 | composite z-score [10]: 0.312 | composite z-score [11]: 0.335 | z-score [12]: -1.83 (inactive) | z-score [13]: -1.61 (inactive) | z-score [14]: -1.07 (inactive) | composite z-score [15]: 1.01 | z-score [16]: 0.862 (inactive) | composite z-score [17]: -0.118 | composite z-score [18]: 0.454 | composite z-score [19]: 0.358 | composite z-score [20]: -0.0409

C[C@H]1CC[C@H]2C(=O)N[C@H](Cc3ccccc3)C(=O)N2[C@@H]1c1ccccc1
composite z-score [1]: -0.335 | composite z-score [2]: 0.524 | composite z-score [3]: -0.0893 | composite z-score [4]: 0.412 | composite z-score [5]: 0.301 | composite z-score [6]: -0.717 | composite z-score [7]: 0.366 | z-score [8]: 1.33 (inactive) | composite z-score [9]: 0.0175 | composite z-score [10]: -0.13 | composite z-score [11]: -0.0481 | z-score [12]: 0.492 (inactive) | z-score [13]: 0.0432 (inactive) | z-score [14]: -0.489 (inactive) | composite z-score [15]: 0.217 | z-score [16]: 0.805 (inactive) | composite z-score [17]: -0.17 | composite z-score [18]: 0.413 | composite z-score [19]: -0.304 | composite z-score [20]: -0.0794

CC(C)CON=C1C[C@@H](O)[C@@H](O)[C@@H]2[C@@H]3C(=O)N(Cc4ccc5c(c4)OCO5)C(=O)[C@@H]3CC[C@@H]12
composite z-score [1]: -0.345 | composite z-score [2]: -0.142 | composite z-score [3]: 0.0138 | composite z-score [4]: 0.11 | composite z-score [5]: -0.0138 | composite z-score [6]: 0.474 | composite z-score [7]: 0.814 | z-score [8]: -0.197 (inactive) | composite z-score [9]: -0.141 | composite z-score [10]: 0.0659 | composite z-score [11]: 0.731 | z-score [12]: -0.12 (inactive) | z-score [13]: 0.54 (inactive) | z-score [14]: -0.409 (inactive) | composite z-score [15]: 1.69 | z-score [16]: -0.38 (inactive) | composite z-score [17]: -0.195 | composite z-score [18]: 0.697 | composite z-score [19]: -0.173 | composite z-score [20]: -0.192

CON=C1c2cc(OC)ccc2O[C@H](c2cccc(OC)c2)[C@H]1O
composite z-score [1]: -0.289 | composite z-score [2]: 0.707 | composite z-score [3]: -0.0473 | composite z-score [4]: 0.492 | composite z-score [5]: 0.385 | composite z-score [6]: 0.247 | composite z-score [7]: 0.945 | z-score [8]: 5.9 (inactive) | composite z-score [9]: 0.583 | composite z-score [10]: 0.0053 | composite z-score [11]: -0.0242 | z-score [12]: -0.976 (inactive) | z-score [13]: -3 (inactive) | z-score [14]: -1.75 (inactive) | composite z-score [15]: 0.365 | z-score [16]: 0.792 (inactive) | composite z-score [17]: -0.0515 | composite z-score [18]: 0.588 | composite z-score [19]: 0.684 | composite z-score [20]: 0.0242

CC#CCOCCC=C1c2ccccc2[C@@H](OC)[C@@H]1C
composite z-score [1]: -0.35 | composite z-score [2]: 0.575 | composite z-score [3]: -0.143 | composite z-score [4]: 0.452 | composite z-score [5]: 0.105 | composite z-score [6]: -0.361 | composite z-score [7]: 0.244 | z-score [8]: 0.181 (inactive) | composite z-score [9]: 0.359 | composite z-score [10]: 0.154 | composite z-score [11]: 0.513 | z-score [12]: -0.0953 (inactive) | z-score [13]: -2.52 (inactive) | z-score [14]: -0.933 (inactive) | composite z-score [15]: 0.127 | z-score [16]: 0.596 (inactive) | composite z-score [17]: -0.0266 | composite z-score [18]: 0.697 | composite z-score [19]: 0.153 | composite z-score [20]: 0.0579

C#CCCCON=C1[C@H]2CCn3c(=O)n([C@@H](CC)c4ccccc4)c(=O)n3[C@H]2[C@H](O)[C@@H]2O[C@H]12
composite z-score [1]: -0.409 | composite z-score [2]: 0.152 | composite z-score [3]: 0.0047 | composite z-score [4]: 0.353 | composite z-score [5]: 0.148 | composite z-score [6]: 0.24 | composite z-score [7]: 0.322 | z-score [8]: 0.456 (inactive) | composite z-score [9]: -0.0356 | composite z-score [10]: -0.261 | composite z-score [11]: -0.142 | z-score [12]: -0.455 (inactive) | z-score [13]: -1.1 (inactive) | z-score [14]: -0.533 (inactive) | composite z-score [15]: 0.883 | z-score [16]: -0.647 (inactive) | composite z-score [17]: -0.114 | composite z-score [18]: 1.05 | composite z-score [19]: 0.226 | composite z-score [20]: -0.042

O=C1[C@H]2CCn3c(=O)n(-c4ccccc4)c(=O)n3[C@H]2[C@H](O)[C@@H]2O[C@H]12
composite z-score [1]: -0.561 | composite z-score [2]: -0.0619 | composite z-score [3]: -0.0667 | composite z-score [4]: 0.328 | composite z-score [5]: 0.164 | composite z-score [6]: 1.63 | composite z-score [7]: -0.125 | z-score [8]: -0.217 (inactive) | composite z-score [9]: -0.0545 | composite z-score [10]: -0.305 | composite z-score [11]: -0.0775 | z-score [12]: 0.689 (inactive) | z-score [13]: -0.41 (inactive) | z-score [14]: -0.206 (inactive) | composite z-score [15]: -0.29 | z-score [16]: -0.0475 (inactive) | composite z-score [17]: -0.225 | composite z-score [18]: 0.224 | composite z-score [19]: -0.281 | composite z-score [20]: -0.181

COC(=O)[C@H](C)NC(=O)CCC1CC(OC(=O)NCCc2ccc(F)cc2)CC2(CCCC(COC(=O)NCCOc3ccccc3)O2)O1 (stereo not given in full)
composite z-score [1]: -0.443 | composite z-score [2]: 0.269 | composite z-score [3]: -0.0392 | composite z-score [4]: 0.532 | composite z-score [5]: 1.34 | composite z-score [6]: 0.672 | composite z-score [7]: 0.933 | z-score [8]: 0.907 (inactive) | composite z-score [9]: 0.238 | composite z-score [10]: -0.173 | composite z-score [11]: 1.46 | z-score [12]: -0.233 (inactive) | z-score [13]: 0.927 (inactive) | z-score [14]: 1.12 (inactive) | composite z-score [15]: 2.64 | z-score [16]: 0.219 (inactive) | composite z-score [17]: -0.0073 | composite z-score [18]: 0.724 | composite z-score [19]: 1.06 | composite z-score [20]: -0.106

CC(C)(C)N1C(=O)[C@H]2[C@@H]3C(=CC[C@H]2C1=O)C(=O)[C@H]1O[C@H]1[C@H]3O
composite z-score [1]: -0.293 | composite z-score [2]: 1.62 | composite z-score [3]: -0.226 | composite z-score [4]: 0.25 | composite z-score [5]: -0.573 | composite z-score [6]: -0.261 | composite z-score [7]: 0.17 | z-score [8]: 9.15 (active) | composite z-score [9]: -0.546 | composite z-score [10]: 0.0024 | composite z-score [11]: 0.34 | z-score [12]: -2.18 (inactive) | z-score [13]: -4.57 (inactive) | z-score [14]: -1.63 (inactive) | composite z-score [15]: -0.758 | z-score [16]: -2 (inactive) | composite z-score [17]: -0.338 | composite z-score [18]: -0.0454 | composite z-score [19]: -0.615 | composite z-score [20]: -0.152

Source: PubChem BioAssay
